# HIV RNase H inh-1 = blocks HIV-1 RNase H cleavage of RNA/DNA duplex | inhibition, % at 10 µM | P04585 | RT-RNase H RNA/DNA duplex cleavage, fluorescence | AID 565 | 65,000 compounds, 1.9% hits; in the data active = inhibition above about 50%
# RmlC RmlD mix = mixture blocks RmlC and RmlD coupled enzyme activity; RmlC/RmlD coupled enzyme inhibition, 384-well mixture HTS; inhibition, % at 5.5 µM; 110,000 compounds, 0.39% hits; AID 1532; in the data active = inhibition above about 30%, passing the limit was not always enough; inconclusive = no clear call, values can overlap the other calls
# HIV RNase H inh-2 = confirmation of HIV-1 reverse transcriptase RNase H inhibitors; shares compounds with HIV RNase H inh-1; Recombinant RT RNase H, fluorescent RNA/DNA duplex cleavage; inhibition, % at 10 µM; 1,000 compounds, 39% hits; AID 651; in the data active = inhibition above about 48%; inconclusive = no clear call, values can overlap the other calls
# * marks the source's active call; other numbers are inactive results; ? = inconclusive; / = no result given. This is one part of a sample in which hits are shown more often than they occur.
SMILES,HIV RNase H inh-1,RmlC RmlD mix,HIV RNase H inh-2
COc1ccccc1CCNC(=O)C1CCCO1 (centres undefined),-8.7,5.9,/
Cc1ccc(C2CC(=O)NC(SCCC(C)C)=C2C#N)cc1 (centres undefined),65.1*,3.0,9.6
COc1cc(C)ccc1OCCCON1C(=O)CCC1=O,/,2.9,/
CCOC(=O)c1c(C)[nH]c(C(=O)CSc2nc3ccccc3o2)c1C,90.0*,4.4,68.9*
O=C1C=Cc2ccccc2C1=O,94.9*,-33.9,66.9*
O=c1oc2cc(Cl)ccc2n1CSc1nc2ccccc2s1,/,4.6,/
Cc1cc(C)n2nc(SC3CCCCN(C(=O)c4ccc(F)cc4)C3=O)nc2n1 (centres undefined),5.0,5.4,/
COc1ccc(-n2c(SCCC#N)nnc2-c2cc(Cl)ccc2OC)cc1Cl,-31.0,8.9,/
O=S(=O)(c1cccc(-c2cn3cccnc3n2)c1)N1CCCCCC1,47.5,-24.9,/
CCC(Sc1nc(N)cc(N)n1)C(=O)O (centres undefined),/,-14.1,/
Cc1nc(NC(C)c2ccccc2)c2oc3ccccc3c2n1 (centres undefined),-25.7,23.0,/
COc1cc(NC(=O)CCCC(=O)OCC(F)(F)C(F)F)nc(OC)n1,2.4,-16.2,/
CC(C)Cn1c(N)c(C(=O)COC(=O)c2cc(-c3ccco3)nc3ccccc23)c(=O)n(C)c1=O,86.4*,/,?
Cc1ccc2nc(-c3cccc(NC(=O)c4ccc5c(c4)OCCO5)c3)oc2c1,14.1,2.2,/
COC(=O)CN(c1ccccn1)S(=O)(=O)c1ccccc1,72.6*,58.9,37.1
CCN(CC)c1ccc(C=N/C(C#N)=C(\N)C#N)cc1,80.1*,13.7,45.4
Cc1cc(C)c(NC(=O)Cn2c(=O)n(Cc3ccco3)c(=O)c3ccccc32)c(C)c1,69.0*,-9.6,72.8*
Clc1ccc(/C=N/c2c(-c3ccc(Cl)cc3)nc3n2CCS3)cc1,/,-6.7,/
CC1OC23CCCCC2C(C#N)(C(=N)O3)C1(C#N)C#N (centres undefined),/,1.8,/
Cn1c(-c2cc3ccc(OC(=O)C(C)(C)C)cc3oc2=O)nc2ccccc21,/,-40.7,/
COc1ccc(CCNC(=O)CCSc2nc(-c3ccco3)cc(C(F)(F)F)n2)cc1OC,-9.3,-13.9,/
C/C=C/CSc1nc2c(c(=O)[nH]c(=O)n2C)n1Cc1ccc(C)cc1,80.4*,-9.1,71.7*
O=C(CSc1nnc(-c2ccco2)c(-c2ccco2)n1)Nc1ccccc1,86.5*,8.7,37.3
Clc1ccccc1-c1nnc2sc(-c3ccc4c(c3)OCO4)nn12,91.8*,67.0,?
Cc1ccccc1-c1nn2c(-c3ccccc3)nnc2s1,-26.4,-11.7,/
SMILES,HIV RNase H inh-1,RmlC RmlD mix,HIV RNase H inh-2
CN(C)CCCNc1oc(-c2ccccc2)nc1C#N,-10.2,17.1,/
CC#C[C@]1(O)CC[C@H]2[C@@H]3CCC4=CC(=O)CCC4=C3[C@@H](c3ccc(N(C)C)cc3)C[C@@]21C,/,1.0,/
CCOC(=O)c1c(N)sc2c1CCSC2,/,-18.7,/
COCCn1c(SCc2c(F)cccc2Cl)nc2c1c(=O)[nH]c(=O)n2C,57.3*,-15.8,4.3
Cc1ccc(S(=O)(=O)C2(C(=O)N3CCCCC3C)CC2)cc1 (centres undefined),-2.8,-10.6,/
COC(=O)CSC1=C(C#N)C(c2ccc(C(C)C)cc2)CC(=O)N1 (centres undefined),-8.7,-14.4,/
C=CCOC(=O)C1=C(C)NC(SCC(=O)Nc2ccc(C)c(Cl)c2)=C(C#N)C1c1ccco1 (centres undefined),94.2*,16.8,85.5*
O=C(COc1ccccc1)Nc1nc(-c2ccc(S(=O)(=O)N3CCOCC3)cc2)cs1,66.3*,-0.8,19.6
CCC1CCC2(CC1)NNC(=S)NN2,/,12.0,/
COc1ccc(-c2cc(C(=O)Nc3ccccc3SC)no2)cc1OC,91.2*,3.4,3.6
CCOC(=O)c1c(N)sn(-c2ccccc2C)c1=S,92.0*,10.5,71.3*
CCCCCn1c(N)c(C#N)c2nc3ccccc3nc21,-6.2,-11.4,/
O=C(Nc1nc(-c2ccncc2)cs1)c1ccco1,58.6*,-7.1,55.7*
CCN(CC)S(=O)(=O)c1ccc(Br)c(OC)c1,-67.4,3.8,/
O=C(O)C1Nc2c(C(=O)N3CCOCC3)cccc2C2C=CCC12 (centres undefined),76.8*,6.5,34.7
COc1ccc(CCNC(=O)C2CCN(S(C)(=O)=O)CC2)cc1,/,-2.0,/
COc1cccc(N2CCN(C(=O)CN(C)S(=O)(=O)c3ccc4c(c3)CCC(=O)N4)CC2)c1,-10.8,-9.3,/
O=C(CCCn1c(SCC(=O)c2ccc(O)c(O)c2)nc2ccccc2c1=O)NCC1CCCO1 (centres undefined),94.8*,-8.2,71.4*
CN(C(=O)c1ccccn1)c1nnc(-c2ccncc2)s1,-0.5,/,/
CCOc1ccc(CSC(CC(=O)O)C(=O)O)cc1 (centres undefined),3.8,3.6,/
CCn1c(=NC(=O)c2ccc(N3C(=O)CCC3=O)cc2)sc2c(OC)ccc(OC)c21,56.3*,-16.1,?
O=c1c2c3nc4ccccc4nc3n(CCN3CCOCC3)c2ncn1CCN1CCOCC1,-11.2,/,/
COc1ccc(N2CCN(Cc3cc(=O)oc4cc(-c5ccccc5)c(O)cc34)CC2)cc1,91.9*,6.8,68.9*
COc1ccc(OCc2nn3c(Cn4cnc5ccccc54)nnc3s2)cc1,-24.5,12.1,/
COc1cc(C(=O)OCC(=O)Nc2cc(C)on2)ccc1OCc1ccccc1Cl,51.7*,17.2,20.8
SMILES,HIV RNase H inh-1,RmlC RmlD mix,HIV RNase H inh-2
Brc1cccc(-c2nnc(SCc3ccon3)n2-c2ccccc2)c1,-67.0,4.0,/
Cc1ccc(-c2cc(C(=O)Nc3nn[nH]n3)c3ccccc3n2)cc1,/,6.9,/
COC(=O)c1cc(C)nc(N)c1C#N,/,27.7,/
O=C(O)/C=C/c1ccc(O)c(O)c1,73.6*,11.9,75.8*
COc1ccc(C2C(C(C)=O)=C(C)N=c3s/c(=C/c4ccc5c(c4)OCO5)c(=O)n32)cc1 (centres undefined),69.6*,/,53.6*
COc1cc(/C=C(\NC(=O)c2ccccc2)C(=O)Nc2cccc(O)c2)c([N+](=O)[O-])cc1OC,/,-10.1,/
CN(c1ccccc1)S(=O)(=O)c1ccc(C(=O)OCC(=O)N2CCOCC2)cc1,-3.3,-29.9,/
CCOC(=O)CN1C(=O)N[C@@H](c2ccco2)C(C(=O)OC)=C1C,/,19.7,/
CC(C)(C)OC(=O)NCCCC[C@H](NC(=O)c1nc[nH]c1C(=O)NC(c1ccccc1)c1ccccc1)C(=O)OC(C)(C)C,/,-9.0,/
N#Cc1c(N)n[nH]c1-c1cc2c([nH]1)CCCC2,1.9,-15.9,/
CCCCOC1(c2ccccc2)NC(=S)NN=C1c1ccccc1 (centres undefined),/,2.9,/
c1ccc2c(c1)OCC(c1nnc3sc(-c4ccc5c(c4)OCO5)nn13)O2 (centres undefined),84.9*,11.4,68.6*
CCN(CC)c1ccc(C(=O)Nc2cccc(F)c2)cc1,5.8,-4.4,/
CCNc1nc(NC(C)C)nc(Oc2ccc(/C=N/O)cc2)n1,/,-18.4,/
COc1ccc(Cn2nnnc2C(c2cc3cccc(C)c3[nH]c2=O)N2CCOCC2)cc1 (centres undefined),54.4*,4.6,4.3
COCCSc1ccccc1C(=O)Nc1cccnc1,/,1.2,/
C=CCNC(=O)c1onc(CSc2cccc(OC)c2)c1C(=O)O,/,-9.1,/
CCOC(=O)c1c(N)sc2c1CCC(C)C2 (centres undefined),4.9,-10.6,/
CNC(=O)c1cc2c(=O)n3cc(C)ccc3nc2n(Cc2ccco2)c1=N,-16.7,/,/
